In article PMC4336329 (PLoS ONE, 2015):
Out of some 310,000 compounds screened, about 14,000 (4.5%) showed an effect of 50% or more. Effects have a minus sign here. The entries come from a sample that favours strong results as a whole.

Biological target: human ether-à-go-go-related gene (hERG) potassium channel (human, UniProt Q12809)
Assay: primary screen, population patch clamp on CHO cells stably expressing hERG; higher = less effect of the substance
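Further: peak tail current of the secondary pulse compared with the same well before compound.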

Sequence of human ether-à-go-go-related gene (hERG) potassium channel (Q12809 whole entry, looked up): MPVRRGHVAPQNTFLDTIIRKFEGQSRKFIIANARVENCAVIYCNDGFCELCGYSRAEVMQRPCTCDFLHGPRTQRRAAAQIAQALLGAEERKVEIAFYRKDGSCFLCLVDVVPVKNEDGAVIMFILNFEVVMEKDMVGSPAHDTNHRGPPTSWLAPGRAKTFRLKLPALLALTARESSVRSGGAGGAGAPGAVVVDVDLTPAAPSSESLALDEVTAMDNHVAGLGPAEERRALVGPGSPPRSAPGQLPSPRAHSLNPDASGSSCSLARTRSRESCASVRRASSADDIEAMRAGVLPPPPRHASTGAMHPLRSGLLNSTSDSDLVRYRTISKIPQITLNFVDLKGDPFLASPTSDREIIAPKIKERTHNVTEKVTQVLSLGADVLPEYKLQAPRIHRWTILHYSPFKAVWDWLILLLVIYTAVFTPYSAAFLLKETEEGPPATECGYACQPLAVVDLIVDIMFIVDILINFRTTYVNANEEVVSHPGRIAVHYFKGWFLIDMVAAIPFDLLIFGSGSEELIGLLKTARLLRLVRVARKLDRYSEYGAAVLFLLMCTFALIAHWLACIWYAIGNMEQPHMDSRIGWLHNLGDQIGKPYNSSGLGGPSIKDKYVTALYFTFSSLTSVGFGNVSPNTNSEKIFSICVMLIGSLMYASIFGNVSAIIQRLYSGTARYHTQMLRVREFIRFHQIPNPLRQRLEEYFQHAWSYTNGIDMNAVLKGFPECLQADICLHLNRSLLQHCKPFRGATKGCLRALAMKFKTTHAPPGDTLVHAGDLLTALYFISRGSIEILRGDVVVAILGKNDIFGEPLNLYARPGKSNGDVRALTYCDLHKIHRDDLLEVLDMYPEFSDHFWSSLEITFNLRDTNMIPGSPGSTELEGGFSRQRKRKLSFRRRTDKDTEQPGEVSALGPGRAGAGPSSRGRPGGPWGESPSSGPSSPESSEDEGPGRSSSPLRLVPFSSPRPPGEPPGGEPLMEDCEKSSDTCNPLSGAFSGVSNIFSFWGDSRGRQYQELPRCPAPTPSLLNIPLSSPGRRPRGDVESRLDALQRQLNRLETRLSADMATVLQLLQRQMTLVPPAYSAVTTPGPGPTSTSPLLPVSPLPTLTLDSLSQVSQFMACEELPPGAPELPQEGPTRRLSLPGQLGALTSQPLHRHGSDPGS

SMILES	hERG current change (%, negative = inhibition) at 10uM
CSc1nnc2c3ccccc3n(CCc3ccccc3)c2n1	-12.1%
Cl.O=C(Nc1nnc(CCN2CCCCC2)s1)c1ccccc1	4.58%
COCCn1c(CN(C)Cc2ccccc2)nc2c1c(=O)n(C)c(=O)n2C	-6.15%
Cc1ccc(C(c2sc3nc(C)nn3c2O)N2CCN(c3ccc(F)cc3)CC2)cc1 (stereo not shown)	-65.2%
COc1ccccc1N1CCN(C2CCN(C(=O)c3cccc(F)c3)CC2)CC1.O=C(O)C(=O)O	-33.1%
CCn1c(SCC(=O)Nc2oc(C)c3c(C)n[nH]c(=O)c23)nc2sc(C)c(C)c2c1=O	-61.7%
COc1cccc(CC2(CO)CCCN(Cc3ccc(CN4CCCCC4)s3)C2)c1 (stereo not shown)	-22.1%
O=C(Nc1cccc(F)c1)N1CC=C(c2ccc(Cl)cc2)CC1	-13.8%
CCOC(=O)N1CCC(Nc2ccc3nnc(-c4ccccc4)n3n2)CC1	-82%
Cc1cccc2cc(COC(=O)c3ccccc3)c(=O)[nH]c12	-0.867%
O=C(O)c1nn2c(c1Br)NC(c1ccccc1)CC2C(F)(F)F (stereo not shown)	12.2%
COc1ccccc1-c1cnn2c(N3CCOCC3)cc(C)nc12	23.9%
CCN1CCN(C2CCCCC2NS(=O)(=O)c2ccc(Cl)cc2)CC1 (stereo not shown)	-61.8%
CC1CCN(CC(O)COc2ccc(OCC(O)CN3CCC(C)CC3)cc2)CC1 (stereo not shown)	3.84%
CCNC(=O)/C(=C/c1cccc([N+](=O)[O-])c1)NC(=O)c1ccc(C)cc1	-58.1%
Cc1ccc(C(C)C)c(OCCCCN2CCNCC2)c1.O=C(O)C(=O)O	-6.77%
Cc1ccc(N2CC(C(=O)N3CCC(C(=O)Nc4ccc(Br)cc4)CC3)CC2=O)cc1 (stereo not shown)	-64.2%
CC(NS(C)(=O)=O)C(c1cccs1)N1CCN(c2ccccc2F)CC1 (stereo not shown)	6.04%
Cc1cccc(NC(=O)CNC(=O)c2ccc(-n3cncn3)c([N+](=O)[O-])c2)c1C	-9.18%
COc1cc2c(-c3ccc(O)cc3)nc3c(c(C)nn3-c3ccccc3)c2cc1OC	11.5%
CC(C)(C)NC(=O)c1ccc(COCC(F)(F)F)o1	-4.16%
COc1ccc(CCN(Cc2cccs2)S(=O)(=O)c2ccc(-n3cnnn3)cc2)cc1OC	-52.5%

SMILES	hERG current change (%, negative = inhibition) at 10uM
Cc1cccc(-c2nnc(SCC3CNC(=O)O3)n2-c2ccc(Cl)cc2)c1 (stereo not shown)	-40.3%
COC(=O)c1[nH]c2cccc(C)c2c1NC(=O)CN1CCN(C(=O)c2ccco2)CC1	-16.9%
O=C1CN(C(=O)c2ccc(Br)o2)C(c2ccccc2)c2cc(F)ccc2N1 (stereo not shown)	-45.3%
CCOCc1c(C(=O)NCc2ccccc2CN2CCCC2)oc2ccccc12	-72%
CCOC(=O)c1c(CN2CCCCC2)n(C)c2cc(Br)c(O)c(CN(C)C)c12	-19%
CCN(CC)C(=O)c1csc(Nc2ccc(C)cc2)n1	-34.8%
CCNC(=O)NC(=O)C(C)Oc1ccc(C(=O)OC)cc1 (stereo not shown)	3.92%
Cn1cc(CN2CCCC(CO)(Cc3cccc(Cl)c3)C2)cn1 (stereo not shown)	-17.1%
O=C(NC(=S)Nc1ccc(CN2CCOCC2)cc1)c1cc2ccccc2o1	11.7%
COc1ccc(/C(N)=C/C(=O)C(C)(C)C)cc1	-5.64%
CCOCCCn1c(SCC(=O)NC2CCCC2)nc2ccccc2c1=O	-1.74%
COc1ccc(C(=O)OCC(=O)c2cc(C)n(CC3CCCO3)c2C)cc1[N+](=O)[O-] (stereo not shown)	-42.9%
CNC(=O)c1ccc(NC(=O)CC2SC(N3CCCC3)=NC2=O)cc1 (stereo not shown)	-4.89%
CC1(c2nnc(-c3ccccc3)o2)CC(c2ccccc2)=NO1 (stereo not shown)	-11.6%
CNC(=O)c1nn(-c2ccccc2)ccc1=O	-1.51%
COc1ccc(C(=O)C2CCCN(Cc3cccn3-c3nccs3)C2)cc1OC (stereo not shown)	-82%
C=CCSc1nc(N)c(C#N)c(-c2ccc(C)cc2)c1C#N	4.13%
Cc1noc(C)c1COc1ccc(C(=O)N2CCN(c3ccccc3O)CC2)cc1	-14.4%
Cc1ccc(-c2noc(CCC(=O)NCCCN3CCN(c4cccc(Cl)c4)CC3)n2)cc1	2.45%
O=C(CN1C(=O)NC(c2ccccc2)(c2ccccc2)C1=O)N1CCN(c2ccccc2F)CC1	-17.4%
Cc1cc(=O)[nH]c(NN)n1	6.39%
CN(C)c1ccc(S(=O)(=O)N2CCCCC2)cc1NC(=O)CN1C(=O)NC2(CCCC2)C1=O	8.25%

SMILES	hERG current change (%, negative = inhibition) at 10uM
CC(=O)n1cc([C@H]2C=C(C(=O)Nc3ccccc3)O[C@@H](OCCCCO)C2)c2ccccc21	-25%
CCN(CC)C(=O)C(C(=O)c1cccc([N+](=O)[O-])c1)n1cc(Cl)ccc1=O (stereo not shown)	24.8%
CCCNC(=O)C1CCN(c2ccc(S(=O)(=O)N3CCOCC3)cc2Cl)CC1	6.36%
CCCNS(=O)(=O)c1ccc2c(c1)CCCN2C(C)=O	-4.81%
O=C(Nc1nc2ccccc2n1CCN1CCCC1)C1CCCCC1	-58.6%
CC(=O)Nc1ccc(S(=O)(=O)N2CCN(Cc3cccc([N+](=O)[O-])c3)CC2)cc1.O=C(O)C(=O)O	-3.41%
O=C(C1CCCCC1)N1CCN(c2ccnc3cc(Cl)ccc23)CC1	-66.1%
CCN(/C=N/c1sc2c(c1C#N)CCCCC2)CC	5.56%
CC(C)c1ccc(C(=O)NCCCN2CCOCC2)cc1	-5.2%
COc1ccc(S(=O)(=O)N2CCC(C(=O)NCc3ccco3)CC2)cc1	-25.4%
CCN1CCN(C(=O)c2c(-c3c(Cl)cccc3Cl)noc2C)CC1	20.9%
CCN(CC)S(=O)(=O)c1ccc2c(c1)nc(SCC(=O)NC1CC1)n2-c1ccccc1OC	-56.2%
CNC(=S)N(CCc1cccc(C)c1)Cc1cc2cc(OC)c(OC)cc2[nH]c1=O	-16.7%
Cc1ccc(C(=O)Nc2cccc(C(F)(F)F)c2)cc1Nc1cncnc1.O=C(O)C(F)(F)F	-74.3%
CC(NC(=O)c1cnccn1)c1ccc(S(N)(=O)=O)cc1 (stereo not shown)	-2.33%
O=C(NCc1nnc2c3ccccc3c(-c3ccccc3)nn12)c1ccccc1Cl	-78.9%
COc1ccc(-c2nnc(CSc3nc4ccccc4c(=O)n3C)o2)cc1OC	-4.89%
C/C(=N\NC(=O)c1nn(C)c(C)c1Br)c1cccc(NC(=O)c2ccoc2C)c1	-23.2%
O=C(CSc1nc2ccc(NC(=O)C3CCCCC3)cc2s1)NCC1CCCO1 (stereo not shown)	2.42%
Cc1onc(-c2ccccc2)c1C(=O)Nc1ccc(S(=O)(=O)N2CCOCC2)cc1	-29.6%
Cc1nc2nc(C)c(CCC(=O)N3CCc4ccccc43)c(C)n2n1	-63.5%
O=C(O)C1Cc2ccccc2-c2ccccc2C1	20.1%

SMILES	hERG current change (%, negative = inhibition) at 10uM
CCn1cc(C(=O)NCCCN(CC(C)C)CC(C)C)c(=O)c2cc(S(=O)(=O)N3CCOCC3)ccc21	-11.3%
O=C(NCCN1CCN(c2ccccc2)CC1)c1cccc(Br)c1	-60.2%
O=C(Cn1cc([N+](=O)[O-])cn1)Nc1ccccn1	16.1%
COc1cc(NC(=O)c2cc3ccccc3cc2OC)ccc1NC(=O)c1cccs1	9.15%
CCN1C(=O)CC(c2ccco2)Sc2ccccc21 (stereo not shown)	-16.8%
CCS(=O)(=O)Nc1cccc(C2=NN(S(=O)(=O)c3ccc(C)cc3)C(c3ccco3)C2)c1 (stereo not shown)	12.9%
O=C(c1ccc2nccnc2c1)N1CCCC(N2CCN(c3ccc(F)cc3)CC2)C1 (stereo not shown)	-9.66%
Cc1nc2ncnn2c(C)c1CCC(=O)N1CCc2ccccc21	-80.6%
CCOCCCNC(=O)C(NC(=O)c1ccccc1O)c1ccccc1 (stereo not shown)	7.92%
COc1ccc(C(=O)NCCC2=CCCCC2)cc1OC	-3.21%
COc1cccc(C2=NC(C)(C)NC(c3ccccc3O)C2)c1 (stereo not shown)	2.64%
Cc1ccc(NC(=O)C2(NC(=O)c3cccc(N4C(=O)CSC4c4ccccc4)c3)CCCCC2)cc1 (stereo not shown)	2.72%
COc1cc(NS(=O)(=O)c2c(C)[nH]c(C)c2C(=O)N2CCCCC2)cc(OC)c1OC	5.18%
CC1(CCc2ccccc2)NC(=O)N(CC(=O)N2CC(=O)Nc3ccccc32)C1=O (stereo not shown)	7.19%
COc1ccc(S(=O)(=O)N2CCN(C(=O)NC3CCCCC3)CC2)cc1OC	-17.7%
CCOC(=O)C1CCN(c2ccc([N+](=O)[O-])c(C(C)=O)c2)CC1	-11.8%
Cn1c(Nc2ccccc2)nc2ccccc21	1.74%
O=C(c1cc2ccccc2o1)N(Cc1ccco1)Cc1cccs1	-35.4%
Br.CCCCN1C2=NCCCN2c2ccccc21	-54.5%
